This is a sample that favours compounds with a hit; in the whole collection about 11% have one here.
PNC assembly inh: High Content Assay for Compounds that inhibit the Assembly of the Perinucleolar Compartment; PC3M PTB-GFP, PNC prevalence imaging, 16 h; active compounds read low; activity change (PNC), negative = inhibition, % at 10 µM; hit rate 3.1% among 140,000; AID 2417, 2010;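 active = readout at or below -70, meaning at least 70% loss of cells showing the perinucleolar compartment, a nuclear body marking cancer cells; inconclusive = readout between -30 and a set limit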
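Compounds are pinned in duplicate onto adhered PC3M cells stably expressing GFP-tagged PTB and incubated 16 h at 37 C. Cells are then fixed, nuclei stained with Hoechst, and PNC-positive cells counted.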
ALDH1A1 block: qHTS Assay for Inhibitors of Aldehyde Dehydrogenase 1 (ALDH1A1) | Purified ALDH1A1, NADH fluorescence, propionaldehyde substrate | hit rate 7.3% among 220,000 | Aldehyde dehydrogenase 1A1 (Homo sapiens), P00352 | Potency, µM (highest dose often 75.3 µM), usual class: inhibitors | AID 1030, 2008
HPGD inh: qHTS Assay for Inhibitors of HPGD (15-Hydroxyprostaglandin Dehydrogenase); Potency, µM, actives largely listed as inhibitors; hit rate 4.3% among 150,000; purified HPGD, NADH fluorescence kinetic, PGE2 substrate; 15-hydroxyprostaglandin dehydrogenase [NAD(+)] (Homo sapiens), P15428
Target sequence (P15428 whole entry, looked up): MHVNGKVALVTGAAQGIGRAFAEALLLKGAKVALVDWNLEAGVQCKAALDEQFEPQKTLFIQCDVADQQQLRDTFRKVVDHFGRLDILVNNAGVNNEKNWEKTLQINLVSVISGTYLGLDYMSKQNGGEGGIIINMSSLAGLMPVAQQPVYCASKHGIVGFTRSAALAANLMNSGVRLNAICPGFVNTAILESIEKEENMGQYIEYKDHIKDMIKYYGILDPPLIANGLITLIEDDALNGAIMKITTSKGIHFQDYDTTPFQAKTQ
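20 nM HPGD preincubated 15 min at room temperature with compound in 50 mM Tris-HCl pH 8, 0.01% Tween 20. Started with 1 mM NAD+ and 30 uM prostaglandin E2; NADH fluorescence (360/450 nm) read 5 times over 30-s intervals, last minus first.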
KDM4E inh: qHTS Assay for Inhibitors of Human Jumonji Domain Containing 2E (JMJD2E) | JMJD2E catalytic domain, FDH-coupled NADH fluorescence (FDH is formaldehyde dehydrogenase) | AID 2147, 2009 | Potency, µM (doses to about 57.1 µM), actives largely listed as inhibitors | hit rate 1.6% among 230,000; also: nearly all actives have a fitted effect of over 50% in size
Target sequence (B2RXH2 1-337 limits assumed): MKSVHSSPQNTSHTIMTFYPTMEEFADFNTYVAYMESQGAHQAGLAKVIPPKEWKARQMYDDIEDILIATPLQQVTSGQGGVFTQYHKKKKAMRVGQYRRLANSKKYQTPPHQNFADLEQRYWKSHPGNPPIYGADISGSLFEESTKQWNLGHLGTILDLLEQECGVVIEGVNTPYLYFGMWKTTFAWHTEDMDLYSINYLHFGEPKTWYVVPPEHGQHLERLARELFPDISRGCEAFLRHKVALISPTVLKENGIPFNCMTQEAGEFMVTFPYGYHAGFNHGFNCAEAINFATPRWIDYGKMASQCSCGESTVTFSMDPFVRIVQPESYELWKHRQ
A number is an active result; 0 = inactive; ? = inconclusive; - = no result given; ! = not active in a repeat; [ ] = another dose, or the depositor's remark. Unless noted, calls follow the shape of the dose curve; as a rule, active = well fitted inhibition curve with a large enough effect (not every such curve was filed as active); inconclusive = small, poorly fitted or top-dose-only effect, or another doubt; inactive = no such curve, though single readings can be large or run the other way.

SMILES | PNC assembly inh | ALDH1A1 block | HPGD inh | KDM4E inh
CCOC(=O)c1c(-n2c(C)cc(/C=C3\C(=O)NC(=O)N(C)C3=O)c2C)sc2c1CCCC2 | 0 | 0 | ? | 0
COc1ccc(/C=C2/C(=O)NC(=O)N(Cc3ccco3)C2=O)cc1 | - | 0 | - | 0
Cc1cc(C=O)c(C)n1C(C)C | - | 14.1µM | - | 0
CCCCNC(=O)Oc1cc(CCl)on1 | - | 12.6µM | - | 0
O=C(C[C@H](c1ccccc1)c1c(O)c2ccccc2oc1=O)c1ccccc1 | - | 0[13.5 µM] | 0 | -
COC(=O)COc1cc(Cl)c(Cl)cc1Cl | - | 0 | 0 | 0
Cc1cc(S(=O)(=O)NCC(C)C)ccc1OCC(=O)N1CCN(Cc2ccccc2)CC1 | 0 | 17.8µM | 0 | 0
CN1CCN(c2ccc(S(=O)(=O)C(F)(F)F)cc2[N+](=O)[O-])CC1 | -98.1 | 0 | 0 | 0
O=C(Cl)/C=C/C(=O)Cl | - | 0 | 0 | -
Cc1nc2ccc(Nc3nc4cc(S(=O)(=O)N5CCOCC5)ccc4o3)cc2s1 | ? | 3.55µM | 8.91µM | 0
CCN1C[C@]2(COC)CC[C@H](O)[C@@]34[C@@H]5C[C@H]6[C@@H](OC)[C@H]5[C@](O)(C[C@@H]6OC)[C@@](O)([C@@H](OC)[C@H]23)[C@@H]14 | - | 0 | 0 | 0
c1c[nH]cn1 | - | ? | 0 | -
Cc1cccc(-n2c(-c3ccc([N+](=O)[O-])cc3)nc3ccccc3c2=O)c1 | 0 | ? | 0 | 0
Cc1cc(/C=C2\C(=O)NC(=O)N(c3ccc(Cl)cc3)C2=O)c(C)n1-c1sc2c(c1C#N)CCCC2 | 0 | 0.251µM | 10µM | 0
CCN(CC)C(=O)C(C(=O)c1cccc([N+](=O)[O-])c1)n1cc(Cl)ccc1=O (stereo not drawn) | - | 17.8µM | - | 0
COP(N)(=O)SC (stereo not drawn) | - | 0 | 0 | 0
Cc1sc(-n2c(C)cc(C=C3C(=O)NC(=O)NC3=O)c2C)c(C#N)c1C | 0 | 0.631µM | 0 | 0
CC(=O)O[C@]1(c2ccccc2)CCN(C)[C@H]2CCCC[C@@H]21 | 0 | 0 | 0 | 0
CN1CCN(c2ccc(S(C)(=O)=O)cc2[N+](=O)[O-])CC1 | 0 | 0 | 0 | 0
COc1ccc(-c2nc3ccccc3c(=O)n2-c2ccc(OC)cc2)cc1 | - | 11.2µM | - | 0
O=c1c2ccccc2nc(-c2ccco2)n1-c1ccncc1 | 0 | 28.2µM | 0 | 0
CN1CCC(C)(O)C2CCCCC21 (stereo not drawn) | - | 10µM | - | 0
COc1cc(N2CCOCC2)ccc1C=C1C(=O)NC(=O)NC1=O | ? | 12.6µM | 31.6µM | 0
Cn1c(O)c(C=Nc2ccccc2-c2ccccc2)c(=O)n(C)c1=O | - | - | - | 0
CCOC(=O)C1=C(C)OC(N)=C(C#N)C12C(=O)N(C)c1ccccc12 (stereo not drawn) | 0 | 0 | 0 | 0
SMILES | PNC assembly inh | ALDH1A1 block | HPGD inh | KDM4E inh
COc1ccc(Cc2nccc3cc(OC)c(OC)cc23)cc1OC | 0 | 0 | 14.1µM! | ?
Cc1nn(-c2ccccc2)c2c1C(c1ccc(F)cc1F)C(C#N)=C(N)O2 (stereo not drawn) | ? | 12.6µM | 28.2µM | 0
O=Cc1ccc2c(c1)OCO2 | - | ? | 0 | -
CCCCC/C=C\C/C=C\C/C=C\C/C=C\CCCC(N)=O | - | 0 | 0 | 0
Cc1ccccc1-n1c(-c2ccc([N+](=O)[O-])cc2)nc2ccccc2c1=O | 0 | 7.94µM | 0 | 0
O=c1c2ccccc2nc(-c2ccc([N+](=O)[O-])cc2)n1-c1ccccc1 | 0 | 3.16µM | 0 | 0
COc1ccc(CCNCc2ccc(C)s2)cc1OC | - | 0 | - | 0
COC1CCCCC1NCCc1ccccc1 (stereo not drawn) | - | ? | - | 15.8µM
CCC(C)n1c(C)cc(C(N)=O)c1C (stereo not drawn) | - | 0 | - | 0
COC(=O)C1=C(C)OC(N)=C(C#N)C12C(=O)Nc1ccccc12 (stereo not drawn) | - | 0 | - | 0
C#CCN1C(=O)C2(C(C#N)=C(N)OC(C)=C2C(=O)OCc2ccccc2)c2ccccc21 (stereo not drawn) | 0 | 0.794µM | 0 | 0
CCCCC/C=C\C/C=C\C/C=C\C/C=C\CCCC(=O)NCCCC(=O)O | - | 0 | 0 | 0
C/C(=N\Nc1ccccc1)c1c(O)n(C)c(=O)n(C)c1=O | ? | 25.1µM | 0 | ?
COC(=O)C1C(=O)C=C(Nc2ccc(F)cc2F)CC1c1ccccc1 (stereo not drawn) | 0 | ? | 0 | 0
ClCC(Cl)Cl | - | 0 | 0 | -
O=Cc1cn(Cc2cccc(F)c2)c2ccccc12 | 0 | 0.562µM | 0 | 0
Cc1ccccc1CN1CCN(c2ccc(Cl)cc2)CC1 | 0 | 0 | 0 | 22.4µM
CCCCC/C=C\C/C=C\C/C=C\C/C=C\CCCC(=O)OCCN | - | ? | 0 | -
Cn1c(O)c(C(=O)c2ccccc2)c(=O)n(C)c1=O | 0 | 0 | 0 | 0
COc1ccc(C(C#N)N2CCOCC2)cc1 (stereo not drawn) | 0 | 35.5µM | 0 | 0
Cc1ccc(-n2c(O)c(C=NC3CCCC3)c(=O)[nH]c2=O)c(C)c1 | 0 | 0 | 0 | 0
COc1ccc(C=O)cc1OC | - | 11.2µM | 0 | -
CCCn1c(C)cc(C=O)c1C | - | 7.08µM | - | 0
O=C1CC2OCC=C3CN4CC[C@@]56c7ccccc7N1C5C2C3CC46 (stereo partly drawn) | - | 0 | 0 | 0
O=C(CCl)c1ccccc1 | - | 0.0794µM | 0 | -
SMILES | PNC assembly inh | ALDH1A1 block | HPGD inh | KDM4E inh
CCCCc1ccc(C(=O)O)nc1 | - | 0 | 0 | 10µM
COc1ccccc1CCNCc1ccc(OC)c(OC)c1OC | - | ? | - | 5.62µM
Oc1c(Br)cc(Br)cc1Br | - | 0 | 0 | -
CC(=O)Nc1ccccc1C(=O)OCc1ccc(C(=O)c2ccccc2)cc1 | 0 | ? | 25.1µM | 0
COc1ccc(-n2c(-c3ccco3)nc3ccccc3c2=O)cc1 | - | 0 | - | 0
O=c1c2ccccc2nc(-c2ccco2)n1-c1ccccc1 | 0 | 0 | 0 | 0
COC(=O)CC1=C(C(=O)OC)C2(C(=O)Nc3c(C)cccc32)C(C#N)=C(N)O1 (stereo not drawn) | 0 | 10µM | 0 | 0
Cc1ccccc1-n1c(-c2ccco2)nc2ccccc2c1=O | 0 | 0 | 0 | 0
Cc1ccc2c(c1)=C/C(=C\c1c(O)[nH]c(=S)[nH]c1=O)C(=O)N=2 | ? | 3.55µM | 0 | ?
Oc1c(Br)c(Br)c(Br)c(Br)c1Br | - | ? | 10µM | -
COc1ccc(C=O)cc1 | - | 7.94µM | 0 | -
Cc1ccc(Cl)cc1N1CCN(CCN)CC1 | 0 | 28.2µM | 0 | 0
COc1cccc2c1C(=O)c1c(O)c3c(c(O)c1C2=O)C[C@](O)(/C(C)=N\O)C[C@@H]3O[C@H]1C[C@H](N)[C@@H](O)[C@H](C)O1 | - | 0[13.5 µM] | 0 | -
CC(=O)Nc1ccccc1C(=O)OCc1cccc(F)c1 | - | 0 | - | ?
Cn1c(O)c(/C=N/Nc2ccccc2)c(=O)n(C)c1=O | - | 10µM | - | 0
O=C(O)[C@@H](O)[C@@H](O)C1[O][Sb][O][C@@H]1CO (stereo partly drawn) | - | 0[13.5 µM] | 0 | -
COc1ccc(-c2noc(CN3C(=O)c4ccccc4C3=O)n2)cc1 | ? | 0 | 20µM | 0
ClCc1ccccn1 | - | 0 | 0 | -
NCCP(=O)(O)O | - | ? | 0 | -
CCCC1=C(C(=O)OCC)C2(C(=O)Nc3ccccc32)C(C#N)=C(N)O1 (stereo not drawn) | 0 | 11.2µM | 0 | 0

High-throughput results: PubChem BioAssay, National Center for Advancing Translational Sciences (NCATS)
